Measured values taken from the supplement of paper PMC12494721.
Where a name gives a salt, the structure may show the parent alone.

Tests used:
Conditions in all cases: incubation time: 27 h, anaerobic, 37 °C;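 for the amine columns active = adjusted P below 0.05 in both replicates with a change the same way and a mean fold change under 0.8 or over 1.25; inactive = the rest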
[1] = system: Clostridium sporogenes DSM 1664; experiment: growth (OD595) fold change vs plate DMSO controls (fold change (ratio)); higher = more growth
How it was run: (§1)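 Anaerobic 27 h, 37 °C mGAM 96-well cultures were shaken, then read for absorbance at 595 nm. Values were blank-subtracted and corrected for compound background using 20 µM compound solutions in water. A calibration factor of 5 converted them to OD. Growth is the fold change versus the median of plate DMSO controls. Fold changes above 1.5 were set to NA, and values are the mean of 2 biological replicates.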

[2] = system: Escherichia coli IAI1; experiment: as above
How it was run: as §1

[3] = system: Klebsiella aerogenes DSM 30053; experiment: as above
How it was run: as §1

[4] = system: Ruminococcus gnavus DSM 108212; experiment: as above
How it was run: as §1

[5] = system: Klebsiella aerogenes DSM 30053; experiment: fold change of Histamine concentration vs plate DMSO controls (fold change (ratio)); higher = more amine produced, active = hit call of the paper (significant change in both replicates, either direction)
How it was run: (§2)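 Amine values are fold changes relative to DMSO-only wells on the same plate. They derive from 27 h, 37 °C anaerobic mGAM cultures of four gut bacterial strains in 80 µL wells, dosed at 20 µM final, or 50 µM final for sweeteners. Extraction of the whole culture, LC–triple-quadrupole MS in dynamic MRM mode, external calibration curves and within-batch drift correction were used, with 2 biological replicates averaged.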

[6] = system: Clostridium sporogenes DSM 1664; experiment: fold change of Tryptamine concentration vs plate DMSO controls (fold change (ratio)); higher = more amine produced, active = hit call of the paper (significant change in both replicates, either direction)
How it was run: as §2

[7] = system: Ruminococcus gnavus DSM 108212; experiment: as above
How it was run: as §2

[8] = system: Escherichia coli IAI1; experiment: fold change of Putrescine concentration vs plate DMSO controls (fold change (ratio)); higher = more amine produced, active = hit call of the paper (significant change in both replicates, either direction)
How it was run: as §2

[9] = system: Klebsiella aerogenes DSM 30053; experiment: as above
How it was run: as §2

[10] = system: Escherichia coli IAI1; experiment: fold change of Cadaverine concentration vs plate DMSO controls (fold change (ratio)); higher = more amine produced, active = hit call of the paper (significant change in both replicates, either direction)
How it was run: as §2

[11] = system: Klebsiella aerogenes DSM 30053; experiment: as above
How it was run: as §2

[12] = system: Ruminococcus gnavus DSM 108212; experiment: fold change of 2-Phenylethylamine concentration vs plate DMSO controls (fold change (ratio)); higher = more amine produced, active = hit call of the paper (significant change in both replicates, either direction)
How it was run: as §2

| SMILES | growth [1] | growth [2] | growth [3] | growth [4] | fold change of Histamine concentration [5] | fold change of Tryptamine concentration [6] | fold change of Tryptamine concentration [7] | fold change of Putrescine concentration [8] | fold change of Putrescine concentration [9] | fold change of Cadaverine concentration [10] | fold change of Cadaverine concentration [11] | fold change of 2-Phenylethylamine concentration [12] |
| --- | --- | --- | --- | --- | --- | --- | --- | --- | --- | --- | --- | --- |
| CC(C)c1nc(CN(C)C(=O)N[C@H](C(=O)N[C@@H](Cc2ccccc2)C[C@H](O)[C@H](Cc2ccccc2)NC(=O)OCc2cncs2)C(C)C)cs1 [Ritonavir] (20 µM) | 1.01 | 0.962 | 0.987 | 0.983 | 1.08 (inactive) | 0.822 (inactive) | 0.942 (inactive) | 0.943 (inactive) | 1.01 (inactive) | 0.99 (inactive) | 0.985 (inactive) | 0.939 (inactive) |
| NCc1ccc(S(N)(=O)=O)cc1 [Mafenide hydrochloride] (20 µM) | 1.13 | 1 | 1.04 | 0.971 | 1.08 (inactive) | 0.888 (inactive) | 0.773 (inactive) | 1 (inactive) | 1.02 (inactive) | 1.04 (inactive) | 0.987 (inactive) | 0.755 (inactive) |
| N[C@@H](C(=O)N[C@@H]1C(=O)N2C(C(=O)O)=C(Cl)CS[C@H]12)c1ccccc1 [Cefaclor hydrate] (20 µM) | 0.594 | 0.999 | 1.06 | 0.999 | 0.947 (inactive) | 0.846 (inactive) | 0.783 (inactive) | 0.939 (inactive) | 1.07 (inactive) | 1.23 (inactive) | 1.03 (inactive) | 0.859 (inactive) |
| CCCCNC(=O)NS(=O)(=O)c1ccc(C)cc1 [Tolbutamide] (20 µM) | 0.926 | 0.985 | 0.957 | 0.746 | 1.04 (inactive) | 1.02 (inactive) | 1.01 (inactive) | 0.978 (inactive) | 0.988 (inactive) | 1 (inactive) | 1 (inactive) | 1.04 (inactive) |
| CCC(C)(CN(C)C)OC(=O)c1ccccc1 (stereo not given) [Amyleine hydrochloride] (20 µM) | 0.952 | 1.01 | 0.983 | 0.997 | 1.02 (inactive) | 0.974 (inactive) | 0.945 (inactive) | 1.04 (inactive) | 1.02 (inactive) | 1.01 (inactive) | 0.983 (inactive) | 0.874 (inactive) |
| CN1CCOC(c2ccccc2)c2ccccc2C1 (stereo not given) [Nefopam hydrochloride] (20 µM) | 1.09 | 1 | 0.963 | 1.09 | 0.855 (inactive) | 1.1 (inactive) | 1.02 (inactive) | 1.03 (inactive) | 0.94 (inactive) | 0.943 (inactive) | 1.03 (inactive) | 1.03 (inactive) |
| N=c1ccn2c(n1)O[C@H]1[C@H](O)[C@@H](CO)O[C@H]12 [Ancitabine hydrochloride] (20 µM) | 1.2 | 1.01 | 0.999 | 0.855 | 1.06 (inactive) | 0.98 (inactive) | 0.744 (active) | 1.02 (inactive) | 0.991 (inactive) | 1 (inactive) | 0.992 (inactive) | 0.794 (inactive) |
| CNC(=C[N+](=O)[O-])NCCSCc1csc(CN(C)C)n1 [Nizatidine] (20 µM) | 1.13 | 1.02 | 1.01 | 1.09 | 1.04 (inactive) | 0.99 (inactive) | 0.971 (inactive) | 0.988 (inactive) | 1.03 (inactive) | 0.984 (inactive) | 1 (inactive) | 0.954 (inactive) |
| CNCCCN1c2ccccc2CCc2ccccc21 [Desipramine hydrochloride] (20 µM) | 0.96 | 1.09 | 0.971 | 1.12 | 1.06 (inactive) | 0.982 (inactive) | 0.946 (inactive) | 1.01 (inactive) | 1.01 (inactive) | 1.56 (inactive) | 0.987 (inactive) | 0.934 (inactive) |
| CC(=O)Oc1ccc(C(=C2CCCCC2)c2ccc(OC(C)=O)cc2)cc1 [Cyclofenil] (20 µM) | 0.924 | 1.04 | 1.03 | 0.991 | 0.983 (inactive) | 0.873 (inactive) | 0.953 (inactive) | 1.05 (inactive) | 0.997 (inactive) | 0.997 (inactive) | 1 (inactive) | 0.942 (inactive) |
| CN(C)CCC=C1c2ccccc2CCc2ccccc21 [Amitryptiline hydrochloride] (20 µM) | 1.05 | 1.04 | 1.06 | 1.12 | 0.911 (inactive) | 0.996 (inactive) | 0.973 (inactive) | 1.01 (inactive) | 0.936 (inactive) | 1.01 (inactive) | 1.02 (inactive) | 1.01 (inactive) |
| Cc1ccccc1N1C(=O)c2cc(S(N)(=O)=O)c(Cl)cc2NC1C (stereo not given) [Metolazone] (20 µM) | 1.14 | 0.984 | 1.02 | 1.07 | 1.04 (inactive) | 0.993 (inactive) | 1.03 (inactive) | 1.02 (inactive) | 0.995 (inactive) | 0.977 (inactive) | 0.993 (inactive) | 1.04 (inactive) |
| COc1ccc(C2C(=O)c3ccccc3C2=O)cc1 [Anisindione] (20 µM) | 0.917 | 0.951 | 0.965 | 1.04 | 1.03 (inactive) | 0.976 (inactive) | 0.994 (inactive) | 0.953 (inactive) | 1 (inactive) | 0.994 (inactive) | 0.991 (inactive) | 0.951 (inactive) |
| Cc1cn(-c2cc(NC(=O)c3ccc(C)c(Nc4nccc(-c5cccnc5)n4)c3)cc(C(F)(F)F)c2)cn1 [Nilotinib] (20 µM) | 0.888 | 1.07 | 1.11 | 1.02 | 0.924 (inactive) | 1.06 (inactive) | 0.879 (inactive) | 1 (inactive) | 1.01 (inactive) | 0.967 (inactive) | 1.01 (inactive) | 0.897 (inactive) |
| COc1ccc2cc([C@@H](C)C(=O)O)ccc2c1 [(R) Naproxen sodium salt] (20 µM) | 0.979 | 1.08 | 1.07 | 0.811 | 1.03 (inactive) | 1.07 (inactive) | 1.05 (inactive) | 0.951 (inactive) | 0.974 (inactive) | 0.956 (inactive) | 1 (inactive) | 1.11 (inactive) |
| NS(=O)(=O)c1cc2c(cc1Cl)NC(Cc1ccccc1)NS2(=O)=O (stereo not given) [Benzylhydrochlorothiazide] (20 µM) | 1.04 | 1.05 | 0.986 | 0.982 | 0.96 (inactive) | 1.05 (inactive) | 1.06 (inactive) | 1.06 (inactive) | 0.971 (inactive) | 0.887 (inactive) | 1.01 (inactive) | 1.07 (inactive) |
| CN(C)c1cc(NC(=O)CNC(C)(C)C)c(O)c2c1C[C@H]1C[C@H]3[C@H](N(C)C)C(=O)C(C(N)=O)=C(O)[C@@]3(O)C(=O)C1=C2O [Tigecycline] (20 µM) | 0.926 | 1.12 | 1.18 | 1.19 | 0.865 (inactive) | 0.964 (inactive) | 1.08 (inactive) | 1.08 (inactive) | 0.991 (inactive) | 0.967 (inactive) | 1.03 (inactive) | 1.13 (inactive) |
| Nc1nc(O)c2ncn(CCC(CO)CO)c2n1 [Penciclovir] (20 µM) | 1.11 | 1.12 | 1.06 | 1.14 | 0.824 (inactive) | 1.07 (inactive) | 1.08 (inactive) | 1.08 (inactive) | 0.962 (inactive) | 0.996 (inactive) | 1.02 (inactive) | 1.12 (inactive) |
| CC(C)(Oc1ccc(Cl)cc1)C(=O)O [Clofibric acid] (20 µM) | 1.11 | 0.983 | 1.02 | 0.96 | 1.12 (inactive) | 0.982 (inactive) | 1 (inactive) | 0.957 (inactive) | 1.02 (inactive) | 1 (inactive) | 0.982 (inactive) | 1 (inactive) |
| CC1(C)S[C@@H]2[C@H](NC(=O)[C@H](N)c3ccccc3)C(=O)N2[C@H]1C(=O)O [Ampicillin sodium salt] (20 µM) | 0.00123 | 0.943 | 0.726 | 0.0281 | 1.2 (inactive) | 0.0126 (active) | 0.0802 (active) | 0.981 (inactive) | 1.02 (inactive) | 1.23 (inactive) | 1.18 (inactive) | 0.0719 (active) |
| O=S(=O)(O)CCS [Coenzyme M] (20 µM) | 0.917 | 1.06 | 1 | 1.01 | 1.12 (inactive) | 1.02 (inactive) | 0.951 (inactive) | 1.03 (inactive) | 1.01 (inactive) | 0.979 (inactive) | 0.986 (inactive) | 0.902 (inactive) |
| Cc1c(NC(=O)c2cccnc2)c(=O)n(-c2ccccc2)n1C [Nifenazone] (20 µM) | 0.595 | 0.988 | 1.03 | 0.857 | 0.926 (inactive) | 0.135 (active) | 1.02 (inactive) | 0.723 (active) | 0.978 (inactive) | 0.865 (inactive) | 1 (inactive) | 1.03 (inactive) |
| CO[C@@H]1[C@@H](O[C@@H]2O[C@H](C)[C@@H](O[C@H]3C[C@@](C)(O)[C@@H](OC(=O)CC(C)C)[C@H](C)O3)[C@H](N(C)C)[C@H]2O)[C@@H](CC=O)C[C@@H](C)[C@@H](O)/C=C/C=C/C[C@@H](C)OC(=O)C[C@H]1OC(C)=O [Josamycin] (20 µM) | 0.00305 | 0.881 | 0.953 | 0.124 | 0.572 (inactive) | 0.0546 (active) | 0.135 (active) | 0.708 (inactive) | 1.08 (inactive) | 1.34 (active) | 1.06 (inactive) | 0.116 (active) |
| CC1CC(OC(=O)C(O)c2ccccc2)CC(C)(C)C1 (stereo not given) [Cyclandelate] (20 µM) | 0.937 | 1.02 | 1.04 | 1.02 | 0.997 (inactive) | 1.04 (inactive) | 1.03 (inactive) | 0.959 (inactive) | 1.02 (inactive) | 1.02 (inactive) | 1.01 (inactive) | 1.03 (inactive) |
| CC1(C)O[C@@H]2C[C@H]3[C@@H]4C[C@H](F)C5=CC(=O)CC[C@]5(C)[C@H]4[C@@H](O)C[C@]3(C)[C@]2(C(=O)CO)O1 [Flurandrenolide] (20 µM) | 0.993 | 1.15 | 0.987 | 1.27 | 0.982 (inactive) | 1.08 (inactive) | 1.16 (inactive) | 1.18 (inactive) | 0.966 (inactive) | 0.954 (inactive) | 1.04 (inactive) | 1.33 (inactive) |
